# In PubChem BioAssay (EPA / NIEHS):
# Active and inactive are the calls of the source. How the source made its calls: active means hit-call score of the fitted dose curve at least 0.9, where 1 is the maximum; inactive means score below 0.9.
# Tests used:
# [1] = read-out: flavin-containing dimethylaniline monooxygenases 3 (FMO3), FMO3 (gene 2328); assay: LTEA_HepaRG_FMO3: Life Technologies and Expression Analysis (LTEA) Assay for flavin-containing dimethylaniline monooxygenases 3 (FMO3) using HepaRG (AID 2283453); details: mRNA level, 48 h; actives raise or lower the signal;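 on AC50: FMO3 transcript by TaqMan qRT-PCR normalized to ACTB GAPDH and POLR2A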
# Method in brief: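 Eight-point concentration-response in serum-free HepaRG cultures (top 100 uM, 0.5% DMSO, 48 h). Read-out: FMO3 mRNA level normalized to three endogenous control genes, fitted bidirectionally versus vehicle.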
# [2] = read-out: Cytochrome P450 (CYP1A1), CYP1A1 (gene 1543); assay: LTEA_HepaRG_CYP1A1: Life Technologies and Expression Analysis (LTEA) Assay for Cytochrome P450 (CYP1A1) using HepaRG (AID 2283454); details: mRNA level, 48 h; actives raise or lower the signal
# Method in brief: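 Differentiated human HepaRG cells, after 48 h plating, exposed in duplicate for 48 h in serum-free induction medium to 8 half-log concentrations up to 100 uM in 0.5% DMSO. CYP1A1 mRNA by qRT-PCR, normalized to ACTB/GAPDH/POLR2A; bidirectional fit versus DMSO.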
# [3] = read-out: CFLAR gene, CFLAR (gene 8837); assay: LTEA_HepaRG_CFLAR: Life Technologies and Expression Analysis (LTEA) Assay for CFLAR gene using HepaRG (AID 2283455); details: mRNA level, 48 h; actives raise or lower the signal
# Method in brief: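 Gain- or loss-of-signal changes in CFLAR transcript were fitted bidirectionally relative to 0.5% DMSO. Cells (HepaRG, duplicate wells) were dosed for 48 h across eight half-log concentrations topping at 100 uM; quantitation by TaqMan qRT-PCR.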
# [4] = read-out: Forkhead box O1 (FOXO1), FOXO1 (gene 2308); assay: LTEA_HepaRG_FOXO1: Life Technologies and Expression Analysis (LTEA) Assay for Forkhead box O1 (FOXO1) using HepaRG (AID 2283456); details: mRNA level, 48 h; actives raise or lower the signal
# Method in brief: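 Using one lot of HepaRG hepatic cells kept in 0.5% DMSO, the team applied test chemicals in duplicate, half-log dilutions from 100 uM, for 48 h. Expression, normalised to ACTB/GAPDH/POLR2A, was compared with vehicle in either direction.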
# [5] = read-out: growth arrest and DNA damage 45 (GADD45A), GADD45A (gene 1647); assay: LTEA_HepaRG_GADD45A: Life Technologies and Expression Analysis (LTEA) Assay for growth arrest and DNA damage 45 (GADD45A) using HepaRG (AID 2283458); details: mRNA level, 48 h; actives raise or lower the signal
# Method in brief: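 HepaRG, 48 h exposure, 8 conc. (top 100 uM, half-log steps), 0.5% DMSO vehicle, duplicates. Read-out: qRT-PCR mRNA level, housekeeping-normalized (ACTB/GAPDH/POLR2A). Curves fit bidirectionally vs DMSO baseline.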
# [6] = read-out: Forkhead box O3 (FOXO3), FOXO3 (gene 2309); assay: LTEA_HepaRG_FOXO3: Life Technologies and Expression Analysis (LTEA) Assay for Forkhead box O3 (FOXO3) using HepaRG (AID 2283459); details: mRNA level, 48 h; actives raise or lower the signal
# Method in brief: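 Gene-expression endpoint: FOXO3 transcript level by qRT-PCR in HepaRG cultures treated 48 h with chemicals up to 100 uM (half-log, 0.5% DMSO vehicle).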
# [7] = read-out: ABC Transporter (ABCB1), ABCB1 (gene 5243); assay: LTEA_HepaRG_ABCB1: Life Technologies and Expression Analysis (LTEA) Assay for ABC Transporter (ABCB1) using HepaRG (AID 2283460); details: mRNA level, 48 h; actives raise or lower the signal
# Method in brief: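 Human liver HepaRG line treated 48 h with up to 100 uM compound (eight half-log points, 0.5% DMSO); ABCB1 mRNA change fitted bidirectionally against DMSO controls.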
# [8] = read-out: growth arrest and DNA damage 45 (GADD45B), GADD45B (gene 4616); assay: LTEA_HepaRG_GADD45B: Life Technologies and Expression Analysis (LTEA) Assay for growth arrest and DNA damage 45 (GADD45B) using HepaRG (AID 2283461); details: mRNA level, 48 h; actives raise or lower the signal
# Method in brief: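 Differentiated human HepaRG cells in serum-free induction medium exposed 48 h in duplicate to eight concentrations, top 100 uM, half-log steps, 0.5% DMSO. GADD45B mRNA by TaqMan qRT-PCR, normalized to ACTB, GAPDH, POLR2A; bidirectional fit versus DMSO.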
# [9] = read-out: ABC Transporter (ABCC3), ABCC3 (gene 8714); assay: LTEA_HepaRG_ABCC3: Life Technologies and Expression Analysis (LTEA) Assay for ABC Transporter (ABCC3) using HepaRG (AID 2283462); details: mRNA level, 48 h; actives raise or lower the signal
# Method in brief: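 Differentiated human HepaRG cells exposed 48 h in serum-free induction medium, 0.5% DMSO vehicle, 8-point half-log series to 100 uM in duplicate. ABCC3 mRNA by qRT-PCR, normalised to ACTB, GAPDH, POLR2A; bidirectional fit vs DMSO.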
# [10] = read-out: ABC Transporter (ABCB11), ABCB11 (gene 8647); assay: LTEA_HepaRG_ABCB11: Life Technologies and Expression Analysis (LTEA) Assay for ABC Transporter (ABCB11) using HepaRG (AID 2283463); details: mRNA level, 48 h; actives raise or lower the signal
# Method in brief: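 Using HepaRG cultures held in 0.5% DMSO, chemicals were tested at half-log dilutions from 100 uM for 48 h. Induction or suppression of ABCB11 mRNA, normalized to ACTB, GAPDH and POLR2A, was fitted bidirectionally against vehicle.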
# [11] = read-out: ABC Transporter (ABCC2), ABCC2 (gene 1244); assay: LTEA_HepaRG_ABCC2: Life Technologies and Expression Analysis (LTEA) Assay for ABC Transporter (ABCC2) using HepaRG (AID 2283464); details: mRNA level, 48 h; actives raise or lower the signal
# Method in brief: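 Differentiated HepaRG cells in serum-free induction medium exposed 48 h to eight half-log concentrations up to 100 uM, 0.5% DMSO, in duplicate. ABCC2 mRNA measured by qRT-PCR (TaqMan, Fluidigm), normalized to ACTB, GAPDH and POLR2A. Fitted in both directions against DMSO.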
# [12] = read-out: Broad substrate specificity ATP-binding cassette transporter ABCG2 (Homo sapiens) (UniProt Q9UNQ0); assay: LTEA_HepaRG_ABCG2: Life Technologies and Expression Analysis (LTEA) Assay for ABC Transporter (ABCG2) using HepaRG (AID 2283465); details: mRNA level, 48 h; actives raise or lower the signal
# Method in brief: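 Gene expression of ABCG2 in HepaRG liver cells is quantified by qRT-PCR following 48 h exposure across an eight-point series topping at 100 uM. Values come from bidirectional fitting relative to DMSO vehicle.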
# [13] = read-out: ATP-citrate lyase (ACLY), ACLY (gene 47); assay: LTEA_HepaRG_ACLY: Life Technologies and Expression Analysis (LTEA) Assay for ATP-citrate lyase (ACLY) using HepaRG (AID 2283466); details: mRNA level, 48 h; actives raise or lower the signal
# Method in brief: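 ACLY expression changes in human HepaRG liver cells are quantified by qRT-PCR after 48 h exposure to test chemicals (maximum 100 uM, half-log steps). Values are fitted in both directions relative to 0.5% DMSO vehicle.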
# [14] = read-out: Peroxisomal acyl-coenzyme A oxidase 1 (ACOX1) gene, ACOX1 (gene 51); assay: LTEA_HepaRG_ACOX1: Life Technologies and Expression Analysis (LTEA) Assay for Peroxisomal acyl-coenzyme A oxidase 1 (ACOX1) gene using HepaRG (AID 2283467); details: mRNA level, 48 h; actives raise or lower the signal
# Method in brief: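 Human HepaRG hepatic cultures, 48 h treatment with test chemicals up to 100 uM. ACOX1 expression read by qRT-PCR relative to 0.5% DMSO vehicle.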
# [15] = read-out: Alkaline Phosphatase, Placental (ALPP) gene, ALPP (gene 250); assay: LTEA_HepaRG_ALPP: Life Technologies and Expression Analysis (LTEA) Assay for Alkaline Phosphatase, Placental (ALPP) gene using HepaRG (AID 2283468); details: mRNA level, 48 h; actives raise or lower the signal
# Method in brief: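 HepaRG cells plated 48 h, then exposed in duplicate for 48 h in serum-free induction medium to 8-point half-log series from 100 uM in 0.5% DMSO. ALPP mRNA by TaqMan qRT-PCR, normalized to ACTB/GAPDH/POLR2A; bidirectional fit versus DMSO.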
# [16] = read-out: Bcl-2 (BAD) gene, BAD (gene 572); assay: LTEA_HepaRG_BAD: Life Technologies and Expression Analysis (LTEA) Assay for Bcl-2 (BAD) gene using HepaRG (AID 2283469); details: mRNA level, 48 h; actives raise or lower the signal
# Method in brief: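 Activity values reflect up- or down-regulation of BAD mRNA in human HepaRG hepatic cells treated 48 h in serum-free medium, with eight-point half-log dosing capped at 100 uM and 0.5% DMSO vehicle.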
# [17] = read-out: Bcl-2 (BAX) gene, BAX (gene 581); assay: LTEA_HepaRG_BAX: Life Technologies and Expression Analysis (LTEA) Assay for Bcl-2 (BAX) gene using HepaRG (AID 2283470); details: mRNA level, 48 h; actives raise or lower the signal
# Method in brief: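 qRT-PCR read-out of BAX mRNA, normalized to three housekeeping genes, after 48 h chemical exposure of human HepaRG cells in serum-free induction medium; eight-point half-log series, top 100 uM, 0.5% DMSO vehicle; bidirectional fit versus DMSO.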
# [18] = read-out: adenosine kinase (ADK) gene, ADK (gene 132); assay: LTEA_HepaRG_ADK: Life Technologies and Expression Analysis (LTEA) Assay for adenosine kinase (ADK) gene using HepaRG (AID 2283471); details: mRNA level, 48 h; actives raise or lower the signal
# Method in brief: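 Following 48 h exposure of HepaRG cells in 0.5% DMSO (top concentration 100 uM, duplicate wells), ADK mRNA induction or suppression was measured by qRT-PCR, normalised to ACTB/GAPDH/POLR2A, and fitted bidirectionally relative to vehicle.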
# [19] = read-out: Alpha-fetoprotein (AFP) gene, AFP (gene 174); assay: LTEA_HepaRG_AFP: Life Technologies and Expression Analysis (LTEA) Assay for Alpha-fetoprotein (AFP) gene using HepaRG (AID 2283472); details: mRNA level, 48 h; actives raise or lower the signal
# Method in brief: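 qRT-PCR (Fluidigm TaqMan) readout of AFP transcript, normalized to three housekeeping genes, fitted bidirectionally against 0.5% DMSO baseline. HepaRG cells received chemicals for 48 h in serum-free induction medium, top concentration 100 uM, half-log steps.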
# [20] = CEETOX_H295R_TESTO: CeeTox H295R High-throughput Steroidogenesis Assay for Testosterone (TESTO) (AID 2283457); details: actives raise or lower the signal
# Method in brief: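 H295R adrenal cells, passage ≤10, exposed to chemicals for 48 h. Testosterone in medium measured by MTBE extraction and HPLC-MS/MS against a 7-point standard curve. Bidirectional fit versus DMSO; MTT viability checked in the same wells.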
# Broad substrate specificity ATP-binding cassette transporter ABCG2 (Homo sapiens), sequence (Q9UNQ0 whole entry, looked up): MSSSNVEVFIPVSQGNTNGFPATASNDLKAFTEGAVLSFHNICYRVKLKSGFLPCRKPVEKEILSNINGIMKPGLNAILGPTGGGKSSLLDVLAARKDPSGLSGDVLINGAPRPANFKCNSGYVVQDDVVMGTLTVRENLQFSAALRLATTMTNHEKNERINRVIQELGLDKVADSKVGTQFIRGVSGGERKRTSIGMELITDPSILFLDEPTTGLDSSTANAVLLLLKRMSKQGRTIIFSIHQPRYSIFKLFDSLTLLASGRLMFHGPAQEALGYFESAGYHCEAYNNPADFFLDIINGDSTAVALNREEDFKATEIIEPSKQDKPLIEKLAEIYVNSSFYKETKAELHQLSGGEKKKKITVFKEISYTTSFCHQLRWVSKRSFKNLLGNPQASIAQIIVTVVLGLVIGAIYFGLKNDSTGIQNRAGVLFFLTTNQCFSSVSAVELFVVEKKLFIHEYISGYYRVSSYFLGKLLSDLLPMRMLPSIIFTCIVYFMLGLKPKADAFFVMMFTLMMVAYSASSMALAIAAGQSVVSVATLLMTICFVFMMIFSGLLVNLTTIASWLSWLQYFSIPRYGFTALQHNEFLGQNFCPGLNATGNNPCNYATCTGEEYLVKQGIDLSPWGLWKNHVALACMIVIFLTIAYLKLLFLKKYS
compound,measurement,setting,value
O=C(O)COc1ccc(Cl)cc1Cl,outcome,[1],inactive
same,AC50,[2],43.4 µM (active)
same,outcome,[3],inactive
same,outcome,[4],inactive
same,outcome,[5],inactive
same,outcome,[6],inactive
same,outcome,[7],inactive
same,outcome,[8],inactive
same,outcome,[9],inactive
same,AC50,[10],31.2 µM (active)
same,outcome,[11],inactive
same,outcome,[12],inactive
same,outcome,[13],inactive
same,outcome,[14],inactive
same,outcome,[15],inactive
same,outcome,[16],inactive
same,outcome,[17],inactive
same,outcome,[18],inactive
same,outcome,[19],inactive
N#CN,outcome,[1],inactive
same,outcome,[2],inactive
same,outcome,[3],inactive
same,outcome,[4],inactive
same,outcome,[5],inactive
same,outcome,[6],inactive
same,outcome,[7],inactive
same,outcome,[8],inactive
same,outcome,[9],inactive
same,outcome,[10],inactive
same,outcome,[11],inactive
same,outcome,[12],inactive
same,outcome,[13],inactive
same,outcome,[15],inactive
same,outcome,[16],inactive
same,outcome,[17],inactive
same,outcome,[18],inactive
same,outcome,[19],inactive
C#CCN1C(=O)COc2cc(F)c(N3C(=O)C4=C(CCCC4)C3=O)cc21,outcome,[1],inactive
same,AC50,[2],65.6 µM (active)
same,outcome,[3],inactive
same,outcome,[4],inactive
same,outcome,[20],inactive
same,outcome,[5],inactive
same,outcome,[6],inactive
same,AC50,[7],9.92 µM (active)
same,outcome,[8],inactive
same,outcome,[9],inactive
same,AC50,[10],50 µM (active)
same,AC50,[11],8.81 µM (active)
same,outcome,[12],inactive
same,outcome,[13],inactive
same,outcome,[15],inactive
same,outcome,[16],inactive
same,outcome,[17],inactive
same,outcome,[18],inactive
same,AC50,[19],40.4 µM (active)
O=C1c2ccccc2C(=O)N1SC(Cl)(Cl)Cl,outcome,[1],inactive
same,outcome,[2],inactive
same,outcome,[3],inactive
same,outcome,[4],inactive
same,outcome,[5],inactive
same,outcome,[6],inactive
same,outcome,[7],inactive
same,outcome,[8],inactive
same,outcome,[9],inactive
same,outcome,[10],inactive
same,outcome,[11],inactive
same,outcome,[12],inactive
same,outcome,[13],inactive
same,outcome,[14],inactive
same,outcome,[15],inactive
same,outcome,[16],inactive
same,outcome,[17],inactive
same,outcome,[18],inactive
same,outcome,[19],inactive
CNC(=O)CSP(=S)(OC)OC,outcome,[1],inactive
same,AC50,[2],24.8 µM (active)
same,outcome,[3],inactive
same,outcome,[4],inactive
same,outcome,[5],inactive
same,outcome,[6],inactive
same,outcome,[7],inactive
same,outcome,[8],inactive
same,outcome,[9],inactive
same,outcome,[10],inactive
same,outcome,[11],inactive
same,outcome,[12],inactive
same,outcome,[13],inactive
same,outcome,[15],inactive
same,outcome,[16],inactive
same,outcome,[17],inactive
same,outcome,[18],inactive
same,outcome,[19],inactive
O=[N+]([O-])/N=C1\NCCN1Cc1ccc(Cl)nc1,AC50,[1],34.6 µM (active)
same,AC50,[2],9.92 µM (active)
same,AC50,[3],26.3 µM (active)
same,outcome,[4],inactive
same,outcome,[20],inactive
same,AC50,[5],23.6 µM (active)
same,AC50,[6],26.9 µM (active)
same,AC50,[7],15.9 µM (active)
same,outcome,[8],inactive
same,outcome,[9],inactive
same,AC50,[10],26.6 µM (active)
same,AC50,[11],24.9 µM (active)
same,AC50,[12],35.3 µM (active)
same,outcome,[13],inactive
same,outcome,[15],inactive
same,outcome,[16],inactive
same,outcome,[17],inactive
same,AC50,[18],35.2 µM (active)
same,AC50,[19],31.7 µM (active)
